From PubChem BioAssay come the findings set out here.

Molecules are shown by their SMILES. Values without a mark were called inactive. Activity calls are given as the source filed them.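 How the source made its calls: active means thallium flux through the channel raised or lowered by more than 3 SD from vehicle-only wells, actives on both sides; inactive means the rest.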

What all share (test): BK channel mutant inhibitors and activators – cell-based, U2OS BacMam, thallium flux, beta subunits, selectivity assay, profiling panel (AID 1259406);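 further: initial slope of Thallos dye fluorescence rise after thallium is added; log ratio against the mean of 0.3% DMSO vehicle wells on the same plate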
In one assay the test system is F380Y/beta2Delta. The following applies: U2OS BacMam BK variants, at 30 µM.
The test system of another assay is F380Y/beta4. The following applies: U2OS BacMam BK variants, at 30 µM.
Assay [1] addresses Calcium-activated potassium channel subunit alpha-1 (Homo sapiens) + Leucine-rich repeat-containing protein 26 (Homo sapiens) (UniProt Q12791+Q2I0M4). The following applies: U2OS BacMam BK variants, F380Y/Slo1WT/gamma1, at 30 µM.
The test system of another assay is R275C. The following applies: U2OS BacMam BK variants, at 30 µM.
The test system of the next assay is R275C/beta1. The following applies: U2OS BacMam BK variants, at 30 µM.
A further assay has as its system R275C/beta2Delta. The following applies: U2OS BacMam BK variants, at 30 µM.
In the next assay the test system is R275C/beta4. The following applies: U2OS BacMam BK variants, at 30 µM.
A further assay relates to R275C/Slo1WT/beta2. The following applies: U2OS BacMam BK variants, at 30 µM.

Chain of Calcium-activated potassium channel subunit alpha-1 (Homo sapiens) + Leucine-rich repeat-containing protein 26 (Homo sapiens) (Q2I0M4 whole entry, looked up, one chain of several): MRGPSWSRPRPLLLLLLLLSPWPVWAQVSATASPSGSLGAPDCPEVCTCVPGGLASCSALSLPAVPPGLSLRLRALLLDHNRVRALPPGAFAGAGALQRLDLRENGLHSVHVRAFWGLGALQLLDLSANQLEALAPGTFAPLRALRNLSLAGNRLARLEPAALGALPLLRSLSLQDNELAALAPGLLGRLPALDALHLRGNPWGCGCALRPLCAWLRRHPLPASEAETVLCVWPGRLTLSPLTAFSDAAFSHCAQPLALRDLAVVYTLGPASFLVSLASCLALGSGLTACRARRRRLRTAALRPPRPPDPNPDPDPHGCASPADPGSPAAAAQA

Consider `Cc1ccsc1C(=CCCN1CCC[C@@H](C(=O)O)C1)c1sccc1C`, for which the log fold change Tl+ flux in the assay with F380Y/beta2Delta was 0.0383; in the assay with F380Y/beta4, 0.0453; in assay [1], 0.0044; in the assay on R275C, -0.056; with R275C/beta1, 0.0901 (active); in the assay with R275C/beta2Delta, 0.0627. Further, the log fold change Tl+ flux in the assay with R275C/beta4 is 0.0287; in the assay with R275C/Slo1WT/beta2, 0.0117.
`Nc1nc(F)nc2c1ncn2[C@@H]1O[C@H](CO)[C@@H](O)[C@@H]1O`: the log fold change Tl+ flux in the assay on F380Y/beta2Delta is 0.0109; with F380Y/beta4, -0.0895; in assay [1], -0.000905; in the assay on R275C, -0.0205; in the assay with R275C/beta1, -0.0181; with R275C/beta2Delta it was -0.00769. Besides, the log fold change Tl+ flux is -0.0294 in the assay with R275C/beta4 and -0.0303 in the assay with R275C/Slo1WT/beta2.
`CN1CCN(c2c(F)cc3c(=O)c(C(=O)O)cn4c3c2SCC4)CC1`: the log fold change Tl+ flux was 0.0235 in the assay on F380Y/beta2Delta; -0.00383 in the assay on F380Y/beta4; 0.0303 in assay [1]; -0.068 in the assay on R275C; 0.019 with R275C/beta1; 0.0239 with R275C/beta2Delta. Moreover, the values for the log fold change Tl+ flux with R275C/beta4 and with R275C/Slo1WT/beta2 were 0.00729 and -0.0231, respectively.
In the case of `COc1ccc2nc(S(=O)Cc3ncc(C)c(OC)c3C)[nH]c2c1` (stereo not given), the log fold change Tl+ flux in the assay on F380Y/beta2Delta was 0.0168; with F380Y/beta4, 0.00709; in assay [1], 0.0324; in the assay on R275C it was 0.00389; in the assay with R275C/beta1, 0.0492; with R275C/beta2Delta, 0.00389. Further, the log fold change Tl+ flux was 0.0199 in the assay on R275C/beta4 and 0.0436 in the assay with R275C/Slo1WT/beta2.
Regarding `COc1cc(C(=O)NC2CCCNC2)cc(OC)c1OC` (stereo not given), the log fold change Tl+ flux is -0.0479 with F380Y/beta2Delta; -0.0783 in the assay with F380Y/beta4; 0.00703 in assay [1]; -0.0701 with R275C; -0.0128 in the assay on R275C/beta1; 0.000824 in the assay with R275C/beta2Delta. For the same molecule, the log fold change Tl+ flux is 0.00216 with R275C/beta4 and -0.0186 in the assay on R275C/Slo1WT/beta2.
For the molecule `N#Cc1ccc(C(c2ccc(C#N)cc2)n2cncn2)cc1`, the log fold change Tl+ flux with F380Y/beta2Delta is 0.0563; with F380Y/beta4, 0.0185; in assay [1], 0.0131; in the assay with R275C it was -0.0506; in the assay with R275C/beta1, -0.0148; in the assay on R275C/beta2Delta, -0.0137. Also, the log fold change Tl+ flux in the assay on R275C/beta4 was -0.0251; in the assay with R275C/Slo1WT/beta2, 0.00776.
For `Cc1cccc(C)c1NC(=O)C(C)N` (stereo not given), the log fold change Tl+ flux in the assay with F380Y/beta2Delta is 0.0308; in the assay with F380Y/beta4, 0.00908; in assay [1], -0.00222; in the assay with R275C it was 0.0212; in the assay on R275C/beta1, -0.0204; with R275C/beta2Delta, -0.0462. Also, the log fold change Tl+ flux in the assay on R275C/beta4 was -0.0241; in the assay with R275C/Slo1WT/beta2 it was 0.0922 (active).
Consider `Cc1[nH]cnc1CN1CCc2c(c3ccccc3n2C)C1=O`, for which the log fold change Tl+ flux with F380Y/beta2Delta was -0.0209; in the assay with F380Y/beta4, -0.0392; in assay [1] it was 0.00572; in the assay with R275C it was -0.066; in the assay on R275C/beta1, 0.0308; in the assay with R275C/beta2Delta it was -0.0141. The log fold change Tl+ flux is 0.0279 in the assay with R275C/beta4 and 0.0535 with R275C/Slo1WT/beta2.
Consider `CN(C)CC[C@@H](c1ccc(Br)cc1)c1ccccn1`, for which the log fold change Tl+ flux in the assay on F380Y/beta2Delta is -0.012; in the assay on F380Y/beta4, 0.0692; in assay [1], 0.0361; with R275C, -0.0783; in the assay with R275C/beta1, 0.0411; in the assay with R275C/beta2Delta it was 0.0403. In addition, the values for the log fold change Tl+ flux in the assay with R275C/beta4 and in the assay on R275C/Slo1WT/beta2 were 0.00601 and 0.00129, respectively.
Regarding `O=C1[C@H]2CCCC[C@H]2C(=O)N1CCCCN1CCN(c2nsc3ccccc23)CC1`, the log fold change Tl+ flux with F380Y/beta2Delta is 0.0368; in the assay with F380Y/beta4 it was 0.0464; in assay [1], -0.0162; in the assay with R275C, -0.0177; in the assay with R275C/beta1, 0.107 (active); in the assay with R275C/beta2Delta, 0.0344. Besides, the log fold change Tl+ flux in the assay with R275C/beta4 was 0.0306; in the assay on R275C/Slo1WT/beta2 it was -0.00391.
Turning to `O=C(NCCN1CCOCC1)c1ccc(Cl)cc1`, the log fold change Tl+ flux in the assay on F380Y/beta2Delta was -0.0313; with F380Y/beta4, -0.0725; in assay [1] it was -0.000886; in the assay on R275C it was -0.0119; with R275C/beta1, -0.015; in the assay with R275C/beta2Delta it was -0.0276. The log fold change Tl+ flux was -0.0049 in the assay with R275C/beta4 and -0.0216 with R275C/Slo1WT/beta2.
Regarding `COC(=O)C1=C(C)NC(C)=C(C(=O)O[C@@H]2CCCN(Cc3ccccc3)C2)[C@@H]1c1cccc([N+](=O)[O-])c1`, the log fold change Tl+ flux in the assay with F380Y/beta2Delta was -0.042; with F380Y/beta4 it was -0.0532; in assay [1], -0.0108; in the assay on R275C, -0.0526; in the assay with R275C/beta1, 0.192 (active); with R275C/beta2Delta it was 0.191 (active). The figures for the log fold change Tl+ flux in the assay on R275C/beta4 and in the assay with R275C/Slo1WT/beta2 were -0.0168 and -0.0109, respectively.
As for `C[C@H](NC(CCc1ccccc1)C(=O)O)C(=O)N1CCC[C@H]1C(=O)O` (stereo not given in full), the log fold change Tl+ flux is 0.0235 in the assay with F380Y/beta2Delta; 0.0162 in the assay with F380Y/beta4; -0.0317 in assay [1]; -0.0419 with R275C; 0.0208 with R275C/beta1; 0.0297 in the assay with R275C/beta2Delta. The log fold change Tl+ flux in the assay on R275C/beta4 is 0.0258; in the assay with R275C/Slo1WT/beta2 it was 0.0874 (active).
Regarding `CCN1CCCC1CNC(=O)c1cc(S(=O)(=O)CC)c(N)cc1OC` (stereo not given), the log fold change Tl+ flux with F380Y/beta2Delta was 0.0211; in the assay on F380Y/beta4, 0.00308; in assay [1], -0.0597; with R275C, -0.0334; with R275C/beta1, 0.00406; in the assay on R275C/beta2Delta, -0.0411. For the same molecule, the log fold change Tl+ flux with R275C/beta4 is -0.0037; in the assay with R275C/Slo1WT/beta2 it was 0.0112.
For `Clc1ccc2nsnc2c1NC1=NCCN1`, the log fold change Tl+ flux in the assay with F380Y/beta2Delta was -0.0575; in the assay with F380Y/beta4 it was -0.0136; in assay [1], 0.00637; with R275C, 0.0392; in the assay on R275C/beta1, 0.0375; with R275C/beta2Delta it was -0.063. Further, the log fold change Tl+ flux with R275C/beta4 is 0.0661; with R275C/Slo1WT/beta2, 0.00517.
